This is part of a sample that, as a whole, favours compounds with a hit. Of some 83,000 tested, about 20% had one in any assay.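 The endpoint reported here, percent growth, reads 100 for growth as untreated, 0 for no net growth and -100 for all cells dead.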 Values without a mark were called inactive. Active and inactive are the calls of the source. How the source made its calls: active means growth percent below 10; inactive means the rest.
Legend:
Test in all cases: NCI-60 one-dose screen, 48 h (100 = growth as untreated, 0 = no growth, -100 = all killed)
Conditions in all cases: 10 µM unless noted
[1] = test system: NCI-H23 lung
[2] = test system: NCI-H226 lung
[3] = test system: NCI-H322M lung
[4] = test system: HOP-62 NSCLC
[5] = test system: NCI-H460 lung
[6] = test system: HOP-92 NSCLC
[7] = test system: NCI-H522 lung
[8] = test system: A549/ATCC NSCLC
[9] = test system: 786-0 renal
[10] = test system: COLO 205 colon
[11] = test system: DU-145 prostate
[12] = test system: MALME-3M melanoma
[13] = test system: MDA-MB-231 breast
[14] = test system: RXF 393 renal
[15] = test system: SF-268 CNS
[16] = test system: SF-295 CNS
[17] = test system: SF-539 CNS
[18] = test system: UACC-257 melanoma
[19] = test system: M14 melanoma

Compound | growth [1] | growth [2] | growth [3] | growth [4] | growth [5] | growth [6] | growth [7] | growth [8] | growth [9] | growth [10] | growth [11] | growth [12] | growth [13] | growth [14] | growth [15] | growth [16] | growth [17] | growth [18] | growth [19]
Cc1cc(N[C@@H]2CCC[C@H](Nc3ccnc4cc(Cl)ccc34)C2)nc(N2CCCCCC2)n1 | -30.3% (active) | -38.9% (active) | -37.8% (active) | -69.7% (active) | -70.9% (active) | -77.7% (active) | -61.5% (active) | -48.9% (active) | -96.1% (active) | -79.3% (active) | -6.21% (active) | -86.4% (active) | -85.8% (active) | -80.6% (active) | -66.2% (active) | -76.1% (active) | -93% (active) | -76.5% (active) | -89.2% (active)
O=C1/C(=C/c2ccc(OCCCOc3ccc(Cl)cc3)cc2)N=C2SCCCN12 | 49.7% | 86.4% | 103% | 99.1% | 98.1% | 92.5% | 34.6% | 73.4% | 82.1% | 78.2% | 94.5% | 122% | 77.3% | 110% | 100% | 66.7% | 97% | 102% | 95.9%
COc1cccc(-c2nc(SCC(=O)Nc3ccc(C(=O)/C=C/c4ccc(OC)c(OC)c4)cc3)[nH]c(=O)c2C#N)c1 | 77.7% | 105% | 76.3% | 94.1% | 94.7% | 93.2% | 75.4% | 90.6% | 99.4% | 103% | 89.4% | 97.4% | 67.6% | 85.2% | 82.9% | 94.5% | 86.2% | 97.4% | 100%
COc1cc(-c2nc(C(=O)NCC(=O)NO)nn2-c2ccc(Cl)cc2)cc(OC)c1OC | 97.1% | 91.8% | 118% | 93.6% | 107% | 86.5% | 86.8% | 90.1% | 101% | 103% | 107% | 129% | 101% | 107% | 104% | 107% | 96.7% | 86.8% | 101%
COc1ccc(O)c(N=Nc2nccs2)c1 | 87.9% | 92.2% | 91.4% | 94.2% | 101% | 49.4% | 88.2% | 91.1% | 70.6% | 94.8% | 94.9% | 102% | 39.3% | 87.9% | 67.9% | 103% | 96.8% | 93.7% | 105%
CC[N+](CC)=c1sc2c(s1)C(c1ccc(Cl)cc1)Oc1ccc(Cl)cc1-2 (stereo not drawn) | 6.45% (active) | 52.1% | 16.8% | 12.4% | -29.6% (active) | -18% (active) | -12.9% (active) | 7.61% (active) | 30.7% | -69.6% (active) | 24.4% | -9.37% (active) | -38% (active) | 10.7% | 24% | 2.98% (active) | -22.1% (active) | -7.21% (active) | 17.3%
Cn1ccnc1C(=O)/C=C/c1ccc(CC(=O)Nc2ccccc2)cc1 | 18.9% | 47% | 2.66% (active) | 6.23% (active) | -19% (active) | 26.6% | 12.8% | 5.36% (active) | 18.6% | 4.76% (active) | 10.3% | 72.8% | 12.6% | 12.1% | 10.6% | 26.2% | -18.5% (active) | 78.7% | 27.8%
N#Cc1nnn(-c2ccc(S(N)(=O)=O)cc2)c1NC(=O)CCl | 100% | 95.5% | 93.4% | 92.2% | 104% | 96.1% | 95% | 92.9% | 98% | 110% | 107% | 102% | 102% | 109% | 97.6% | 98.2% | 98.8% | 89% | 95.4%
COc1ccc(CN2c3ccccc3Oc3ccccc32)cc1O | 33.8% | 93.9% | 56.3% | 42.1% | 13.3% | 32.8% | -33.2% (active) | 37.6% | 43.2% | 91.3% | 36.8% | 45.1% | 56.6% | 50.1% | 57.4% | 14.5% | 16.3% | 39.1% | 18%
Clc1ccc2c(NCCCNc3nc(-n4ccnc4)nc4ccccc34)ccnc2c1 | 96.1% | 90.4% | 94.7% | 83% | 95.2% | 58% | 89% | 92.3% | 77.6% | 87.7% | 94.8% | 102% | 83.2% | 81% | 89% | 89.6% | 76.1% | 94.2% | 95.1%
NC(=NCCCOc1ccc(Cl)cc1)Nc1ccc(C(F)(F)F)cc1 | 33.4% | 97.5% | 34.9% | 48.3% | 18.4% | 20.9% | 42.5% | 49.4% | 53.4% | -67.1% (active) | 20.4% | -49.3% (active) | 10.1% | 71.4% | 46% | 43.9% | 48.7% | 11.7% | -47.8% (active)
CCCCC[C@H]1C/C=C2/C(=O)C=C[C@@H]2C/C=C\CCCC(=O)O1 | -17.4% (active) | -65.1% (active) | -52.7% (active) | -46.3% (active) | -1.5% (active) | -39.5% (active) | -78.4% (active) | -23.6% (active) | -76.4% (active) | -47.6% (active) | -32.4% (active) | -24.8% (active) | 7.59% (active) | -89.9% (active) | 3.72% (active) | -33.5% (active) | -71.4% (active) | -49.4% (active) | -29.3% (active)
O=c1oc2c(C(F)(F)F)cccc2cc1-c1csc(Nc2ccc(OCCF)cc2)n1 | 24.2% | 17.3% | 31% | 22.5% | 4.07% (active) | 27.4% | -42.9% (active) | 18.1% | 9.77% (active) | -71.8% (active) | 2.54% (active) | 66.2% | 9.58% (active) | 22.5% | 23.3% | 4.4% (active) | -28.6% (active) | 55.2% | 4.98% (active)
C=C1C(=O)O[C@H]2[C@H]1CC/C(COC(=O)NCc1ccc(OC)c(OC)c1)=C\CC[C@@]1(C)O[C@@H]21 | 45.8% | 85.9% | 97.6% | 87.8% | 87.8% | 66.2% | -65.5% (active) | 97.9% | 81.6% | 8.26% (active) | 28.6% | 61.5% | 55% | 20.7% | 79.8% | 88.2% | 42.9% | 64.2% | 61.5%
CC(=O)Oc1ccc(Cl)cc1CN(C(C)=O)C1CCCCC1 | 116% | 96.3% | 101% | 102% | 114% | 83.4% | 88.2% | 106% | 90% | 104% | 125% | 111% | 105% | 101% | 100% | – | 111% | 81.3% | 109%
COc1ccc(N=Nc2nccs2)c(O)c1 | 79.3% | 63.6% | 88.4% | 66.3% | 40.4% | 52.8% | 69.2% | 97.2% | 18.9% | 44.2% | 51.3% | 92.1% | 35.8% | 52.7% | 26.4% | 95% | 40.2% | 85.3% | 59.6%
C=C1C(=O)O[C@H]2[C@H]1CC/C(COC(=O)NCCc1ccc(OC)c(OC)c1)=C\CC[C@@]1(C)O[C@@H]21 | 59.2% | 82.6% | 88% | 92.7% | 93.9% | 26.6% | -79.9% (active) | 86.4% | 77.7% | 12.7% | 39.5% | 63.3% | 58% | 34.7% | 80.3% | 95.8% | 47.2% | 62.9% | 65.7%
CCN(CC)c1ccc2c(c1)Oc1nc(N)c(C#N)c(N)c1C2Sc1ccc(SC)cc1 (stereo not drawn) | -22.7% (active) | -46.9% (active) | -15.1% (active) | -25.3% (active) | -15.3% (active) | -12.5% (active) | -50.8% (active) | -2.37% (active) | -39.1% (active) | -73.6% (active) | -48% (active) | -15.9% (active) | -39.3% (active) | -67.6% (active) | 4.56% (active) | -54.2% (active) | -71.8% (active) | 55.6% | -42.3% (active)
CCN1CCN(c2nc(NCCCNc3ccnc4cc(Cl)ccc34)c3ccccc3n2)CC1 | 64.3% | 60.4% | 45.4% | 32.4% | 16.3% | 64.9% | -21.5% (active) | 18.8% | 30.7% | -22.9% (active) | 39.5% | -73.5% (active) | -10.8% (active) | 5.38% (active) | 55.1% | 22.7% | -74.4% (active) | -82.8% (active) | -87% (active)
CCOc1ccc(C(C)=O)cc1NC(=O)c1cccc(-c2nnn(CC)n2)c1 | 42.6% | 59% | 49.1% | 36.8% | 12.1% | 42.5% | -38.3% (active) | 45% | 35.5% | -3.73% (active) | 16.7% | 47.2% | 47.9% | -1.89% (active) | 59% | 7.49% (active) | -16.7% (active) | 57.1% | 9.12% (active)
Cc1nc(Nc2ccc(F)c(Cl)c2)sc1C(=O)O | 15.7% | 26.9% | 54.3% | 27.3% | 18.1% | -23.8% (active) | -9.27% (active) | 12.9% | 19.6% | 5.72% (active) | 28.2% | 30.8% | -19.8% (active) | 15.4% | 29.3% | 15.2% | 24.4% | 4.37% (active) | 19.2%
FC(F)(F)Oc1ccc2nc3nc4ccc[nH]c4cc3c2c1 | 64.7% | 57.2% | 71.6% | 58.4% | 46.2% | 84.7% | 75.3% | 64.5% | 46.4% | 95.4% | 87.7% | 93% | 74.2% | 76.7% | 82.3% | 98.2% | 84.8% | 103% | 96.2%
COc1ccc(CN2c3ccccc3Sc3ccccc32)cc1O | 36.6% | 71% | 33.1% | 36.3% | 10% | 50.4% | -40.4% (active) | 24.2% | 42.5% | -7.4% (active) | 17.9% | 71.9% | 41.2% | -9.86% (active) | 45.6% | 4.23% (active) | -11% (active) | 52.5% | 14.4%
CCc1nc(N)nc(N)c1C#CC(C)c1ccc(-c2ccncc2)cc1Cl (stereo not drawn) | 16.2% | 57.4% | 38.4% | 10.3% | 5.02% (active) | 6.88% (active) | -9.46% (active) | 9.61% (active) | 18.3% | 12.3% | 21.1% | 39.6% | 43.3% | 32.9% | 16.6% | 10.1% | 4.42% (active) | 31.9% | 1.01% (active)
Cc1cc(N2CCOCC2)nc(N[C@@H]2CCC[C@H](Nc3ccnc4cc(Cl)ccc34)C2)n1 | 62% | 34.2% | 27.2% | -15.2% (active) | 12.2% | -21.7% (active) | -26.8% (active) | 13.8% | -73% (active) | -82% (active) | 26.2% | -75.3% (active) | -53.7% (active) | -57.6% (active) | 19.1% | -66.2% (active) | -79.7% (active) | -86.4% (active) | -86.7% (active)
C/C1=C\CC[C@@]2(C)O[C@H]2[C@H]2OC(=O)C(CN3CCN(CC4C(=O)O[C@H]5[C@H]4CC/C(C)=C/CC[C@@]4(C)O[C@@H]54)CC3)[C@@H]2CC1 (stereo partly drawn) | 98.5% | 99.2% | 99.3% | 107% | 107% | 100% | 33.4% | 93.5% | 109% | 98.2% | 60.6% | 101% | 87.1% | 94.6% | 104% | 103% | 90.5% | 83.5% | 93.1%

From PubChem BioAssay (NCI)
